From ChEMBL document CHEMBL3988442, “University of Dundee, Small-Polar-MMV Screening Library” (2021)
Hit rate of the full screen: of about 48,000 compounds, about 13,000 (27%) showed an effect of 50% or more. The list shows a part of the results.

Each molecule was assayed on Wolbachia pipientis (assay: Anti-Wolbachia Cell-Based Screen). Details: 5 µM.
Type: functional
Set-up: scale not given: in the data most compounds retested in dose-response had high values

Structure (SMILES)	Percent Effect
COCCN(CCOC)C(=O)c1cn(C(C)(C)C)c2ncccc12	135.3%
Cc1cccc(CN2CC[C@@H]3[C@@H]2CCN3Cc2cccs2)n1.O=C(O)C(F)(F)F.O=C(O)C(F)(F)F	102.2%
O=C(Cc1csc(-c2ncccn2)n1)N1CCN2CCCCC2C1 (configuration not stated)	6.768%
CCN1CCC2(CCC1=O)CN(c1nccc(N)n1)CCN2C (configuration not stated)	-7.397%
Cc1cccc(CN2C[C@@H]3CN(Cc4ccoc4)CCO[C@@H]3C2)n1.O=C(O)C(F)(F)F.O=C(O)C(F)(F)F.O=C(O)C(F)(F)F	-28.06%
CN1CCC(N2CCOC3(CCCC3)C2)C1=O (configuration not stated)	17.36%
COCCCN1CCCC12CCN(Cc1cccnc1OC)CC2.O=C(O)C(F)(F)F.O=C(O)C(F)(F)F	-1.56%
Cc1ncsc1CN1C[C@@H]2CCCO[C@@H]2[C@H](Nc2ccccn2)C1.O=C(O)C(F)(F)F.O=C(O)C(F)(F)F	103.9%
COCCCN1CCCCC12CC(=O)N(Cc1ccccn1)C2 (configuration not stated)	-0.9294%
OC[C@@H]1CN2CCN(c3ccccn3)C[C@@H]2[C@H]1c1ccccc1	91.03%
COc1c(CNCCc2c[nH]c3cc(F)ccc23)c(C(C)C)nn1C	79.98%
COCCNC1(c2ccc(Cl)cc2)CCOCC1	5.533%
COCCN1CCCC12CCN(Cc1cccnc1OC)CC2.O=C(O)C(F)(F)F.O=C(O)C(F)(F)F	-1.646%
CC[C@H]1CN2CC[C@H]1C[C@@H]2CNC(=O)c1ccco1	-12.57%
O=C(O)C(F)(F)F.O=C(O)C(F)(F)F.c1ccc(N2CCC3(COCCN(Cc4cccs4)C3)C2)nc1 (configuration not stated)	103.3%
CC(C)CN1CCC2(CC1)CN(C(=O)C(C)C)C2.O=C(O)C(F)(F)F	-9.801%
CC[C@H]1CN2CC[C@H]1C[C@@H]2CNC(=O)Nc1cccc(C(F)(F)F)c1	-2.454%
CC(=O)N1CCC2(CC1)NC(=O)[C@H]1CN(Cc3cccnc3)C[C@H]12	-21.72%
Cc1ccnc(OC[C@@]23CCO[C@@H]2CCN(C2CCC2)C3)n1.O=C(O)C(F)(F)F	-3.433%
CC(NC(=O)CN1CCCC1=O)c1ccc(Cl)s1 (configuration not stated)	-9.497%
COc1cccc(CC(C)NCC(=O)Nc2ccccc2C)c1 (configuration not stated)	0.2022%

Structure (SMILES)	Percent Effect
O=C(O)C(F)(F)F.O=C1[C@@H]2CN(Cc3ccccn3)C[C@H]2CCN1c1cncnc1	16.77%
CCc1noc(CN(C)CCC(=O)Nc2ccc(C#N)c(Cl)c2)n1	4.268%
COc1cccc(C2SCC(=O)Nc3ccsc32)c1OC (configuration not stated)	-5.826%
O=C(CC[C@@H]1CCCN2CCCC[C@H]12)NCCc1cc(O)ncn1	-16.08%
O=C(Nc1cccnc1)[C@@H]1C[C@H]2OCC[C@H]2N(Cc2ccsc2)C1.O=C(O)C(F)(F)F.O=C(O)C(F)(F)F	-12.16%
COc1cc(CNC(C)Cn2cccn2)cc(OC)c1OC.Cl (configuration not stated)	-0.312%
CC1COC2(CCN(C(=O)c3ncoc3C(C)C)CC2)O1 (configuration not stated)	0.05226%
Cc1nc(CN2CCOCC3(CCN(c4ncccn4)C3)C2)cs1.O=C(O)C(F)(F)F.O=C(O)C(F)(F)F (configuration not stated)	-16.84%
O=C1CO[C@H]2CN(C3CCOCC3)C[C@H]2N1Cc1ccccn1	-4.247%
Cc1n[nH]c(C)c1CC(=O)N1CCN(C)C2(CCNC(=O)CC2)C1 (configuration not stated)	2.016%
O=C(O)C(F)(F)F.O=C(O)C(F)(F)F.O=S(=O)(C1CC1)N1CCC2(CC1)CN(Cc1ccccn1)CCO2	101%
CC(C)C(=O)N1CCCC2(CCCN2Cc2cccnc2)C1 (configuration not stated)	-11.99%
O=C(O)C(F)(F)F.O=C(O)C(F)(F)F.c1ccc(CN2CCCC3(CCN(CC4CCCO4)CC3)C2)nc1 (configuration not stated)	98.44%
Cc1cc(O)nc(C2CCCNC2)n1.Cl (configuration not stated)	166.7%
CSCCCN1CC[C@@]2(O)CCN(c3ncccn3)C[C@H]2C1	-7.567%
COCCN1C(=O)C2(CCN(CC3CC3)CC2)c2ccccc21.O=C(O)C(F)(F)F	100.2%
Cc1nccc([C@@H]2C[C@@H]3CCN(Cc4cccs4)C[C@H]3O2)n1	0.9996%
CN(Cc1nc2ccsc2c(=O)[nH]1)C[C@@H]1CCCN2CCCC[C@H]12	9.481%
CCC1CCCCN1CCc1ccncc1 (configuration not stated)	-22.38%
CN1CCC2(COCc3cnc(-c4ccccc4)nc32)C1.O=C(O)C(F)(F)F (configuration not stated)	9.461%
O=C1CSC(c2ccc(O)c(Cl)c2)c2c(n(C3CCOCC3)[nH]c2=O)N1 (configuration not stated)	12.23%

Structure (SMILES)	Percent Effect
Cc1cccc(CN2C(=O)C[C@@H]3[C@@H]2CCN3Cc2ccsc2)n1.O=C(O)C(F)(F)F.O=C(O)C(F)(F)F	96.12%
c1ccc(CCN2C[C@@H]3OCCN(c4ncccn4)[C@@H]3C2)cc1	21.57%
Cc1csc([C@H]2C[C@H]3CN(Cc4cc(C)on4)CC[C@@H]3O2)n1.O=C(O)C(F)(F)F	122.4%
COCCN1CCC2(CC1)C(=O)Nc1ccc(C(=O)NC(C)C)cc12.O=C(O)C(F)(F)F	101%
CNC(=O)c1ccc2c(c1)C1(CCN(CC3CC3)CC1)C(=O)N2.O=C(O)C(F)(F)F	108.4%
Cc1cccc(-c2ncc(CNC(C)Cc3ncccc3C)cn2)c1 (configuration not stated)	-7.429%
N#Cc1cnc2ccccc2c1N1CCNCC1	-0.76%
Cc1nn(CCNC(C)Cn2cncn2)c(C)c1Cl (configuration not stated)	-0.5097%
O=C(c1ccoc1)N1CCO[C@@H]2CNC[C@@H]21	113.2%
CN1CCC2(CC1)C(=O)N(C)c1ccc(F)cc12.Cl	-19.58%
O=C(Nc1cccnc1)[C@H]1CN(Cc2cccs2)C[C@H]2OCC[C@@H]12	-5.403%
Cn1c(=O)n(C)c2cc(C3SCC(=O)Nc4ccsc43)ccc21 (configuration not stated)	27.99%
O=C(c1cccnc1)N1CCO[C@@H]2CNC[C@@H]21	100.8%
COc1ccc(Cl)cc1CC(=O)N1CCN(CC(C)(C)O)CC1	104.9%
O=C(C1CC(=O)N(c2ccccc2)C1)N1CCC2(CC1)OCCO2 (configuration not stated)	-2.385%
Cc1noc(C)c1CN1C[C@@H]2CN(C(=O)c3cnccn3)C[C@@H]2C1.O=C(O)C(F)(F)F	12.22%
O=C(O)C(F)(F)F.O=C(c1ccc[nH]1)N1CCC2(CCCN2Cc2cccnc2)CC1	-12.51%
Cc1c(CN2CCCC(C(=O)c3ccc(C(C)(C)C)cc3)C2)cnn1C (configuration not stated)	35.11%
COc1c(CNCCc2c[nH]c3cc(F)ccc23)c(C)nn1C	86.39%
Cc1noc(C)c1CN1CC[C@@H]2O[C@@H](COCC(C)C)CC[C@@H]21.O=C(O)C(F)(F)F	-18.54%
